High-throughput results deposited in PubChem BioAssay by National Center for Advancing Translational Sciences (NCATS).
D1 agonist – activates the human D1 dopamine receptor | P21728 | HEK293 T-REx D1 cells, calcium flux, agonist mode | activation, % at 2 µM | actives 1% (n = 360,000) | AID 504660; in the data active = activation above about 30%; note: 0% is about no effect
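Inducible HEK293 T-REx D1 cells, force-coupled to calcium signalling, were plated at 4000 cells/well with tetracycline and held overnight at 30 C. After no-wash calcium dye loading, compound-evoked calcium rise over 180 s flagged agonists.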
D3 antag – antagonists of human D3 dopamine receptor | P35462 | max response, negative = inhibition, % | AID 652054 | D3R cells, DiscoveRx beta-arrestin luminescence, antagonist mode; hits give low values | actives 2.5% (n = 360,000); in the data active = max response below about -50%; inconclusive = no clear call, values can overlap the other calls; note: % is set by controls: 0 for no effect and ±100 for the full control effect
Target sequence (P35462 whole entry, looked up): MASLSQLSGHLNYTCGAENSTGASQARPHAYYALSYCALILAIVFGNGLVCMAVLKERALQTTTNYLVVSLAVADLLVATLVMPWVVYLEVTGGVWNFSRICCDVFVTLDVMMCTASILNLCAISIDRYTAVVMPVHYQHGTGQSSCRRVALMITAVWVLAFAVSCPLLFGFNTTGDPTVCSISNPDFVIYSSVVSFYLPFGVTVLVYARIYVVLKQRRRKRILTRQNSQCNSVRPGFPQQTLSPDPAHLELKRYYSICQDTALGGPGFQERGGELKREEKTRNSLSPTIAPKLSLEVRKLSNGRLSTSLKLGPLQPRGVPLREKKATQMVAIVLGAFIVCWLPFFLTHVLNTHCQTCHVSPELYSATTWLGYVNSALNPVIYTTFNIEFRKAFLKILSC
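Cells plated overnight at 1500 cells/well, then exposed to library compounds with dopamine controls for 90 minutes at 37 degrees C. DiscoveRx reagent added for 30–60 minutes at room temperature; luminescence read, quantitative HTS format.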
D1 antagonist – antagonists of human D1 dopamine receptor | AID 504652 | actives 3.2% (n = 360,000) | HEK293 TREx D1 cells, calcium flux, dopamine EC80; hits give low values | activity change, negative = inhibition, % at 10 µM; in the data active = activity change below about -30%; note: % is set by controls: 0 for no effect and ±100 for the full control effect
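Compound effects on dopamine-evoked calcium signalling were measured in tetracycline-induced HEK293 Trex D1 cells. Dopamine at EC80 followed a 180 s compound pre-read, and fluorescence was tracked kinetically for 180 s more.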
DRD3 agonist – agonists of human D3 dopamine receptor; max activation, %; AID 652048; D3R DiscoveRx beta-arrestin cells, luminescence, 90 min; actives 0.58% (n = 410,000); P35462; in the data active = max activation above about 30%; note: 0% is about no effect
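Cells at 1500/well, incubated overnight, then treated with pinned compounds (dopamine as control) for 90 min at 37 degrees C. DiscoveRx reagent added for 30 - 60 minutes at room temperature; luminescence read.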
D1 PAM – enhances dopamine response at the human D1 receptor; actives 0.036% (n = 360,000); AID 504651; P21728; HEK293 TREx D1 cells, calcium flux, dopamine EC20 potentiation; potentiation, % at 10 µM; in the data active = potentiation above about 30%; note: 0% is about no effect
The depositor's hits bear a star; ? = inconclusive; · = no result shown; ! = not active in a repeat. The list is not random: actives were taken first. Their share in the collection is about 6%.

SMILES	D1 agonist	D3 antag	D1 antagonist	DRD3 agonist	D1 PAM
O=C(CCn1c(=O)oc2ccccc21)NCCCN1CCOCC1	0.1	11.1	-5.3	2.2	-0.4
O=C(/C=C/c1ccco1)Oc1cc(Br)cc(/C=N/NC(=O)c2ccccc2O)c1	12.3	7.0	-35.4*	3.8	-10.4
Cc1ccc(S(=O)(=O)N2CCN(C(=O)CSc3nnc(-c4ccco4)o3)CC2)cc1	0.2	-9.2	-40.4*	1.6	-7.8
O=C(O)c1cc2c(N3CCC(Cc4ccccc4)CC3)ncnc2s1	6.0	-10.3	48.6	-7.6	-0.3
CC(OC(=O)c1ccc(NC(=O)CC#N)cc1)C(=O)NC(=O)NC1CCCCC1 (stereo not drawn)	4.0	15.5	-32.4*	4.1	7.1
CC(Oc1ccc(C#N)cc1)C(=O)Nc1ccc(-n2cnnn2)cc1 (stereo not drawn)	54.7*	0.0	-15.1	-1.0	-7.3
CC(C)Oc1ccc(CNC(=O)CCCn2c(=O)c3cccn3c3cccnc32)cc1	0.8	·	3.7	-19.6	-1.9
COc1cc(NC(=O)c2cc(C3CC3)nc3c2c(C)nn3-c2ccc(C)cc2)cc(OC)c1	4.5	·	-24.9	11.6	-2.4
COC(=O)c1c(-c2ccc(OC)cc2)sc2ccc(OC)cc12	·	78.2	·	57.7*	·
COc1cc(/C=C2/NC(=O)NC2=O)ccc1OCC(=O)Nc1ccc(F)cc1	3.6	-6.9	-70.8*	2.2	-10.5
Cc1ccc(CNC(=O)CSCc2ccc(F)cc2)cc1	1.1	-9.8	-35.6*!	-5.7	-0.8
Cc1ccc(C)c(S(=O)(=O)N2CCN(C(=O)CSc3ccccc3)CC2)c1	-0.9	-3.3	-40.5*	6.2	-3.5
CCc1ccc(NC(=O)Cn2c(=O)n(CCC(=O)N3CCc4ccccc4C3)c(=O)c3ccccc32)cc1	-0.8	·	-31.1*	-9.7	-1.2
O=C(N1CCOCC1)N1CCN(S(=O)(=O)c2ccc(Cl)cc2)C1	1.6	-19.5	13.6	5.9	-1.8
CS(=O)(=O)c1ccc(C(=O)Nc2ccc(N3CCOCC3)cc2)c(Cl)c1	3.0	-4.6	9.2	-9.4	-4.1
Cc1noc(NS(=O)(=O)c2ccc(NC(=O)c3ccc(Br)cc3)cc2)c1C	0.5	·	13.8	3.1	-1.2
CC(C)NC(=O)CCCc1cn(C)c2ccccc12	1.8	18.9	-1.8	4.6	1.1
Cc1cccc(N2CCN(C(=O)c3cn(CC(C)C)c(=O)c4c3c3ccccc3n4C)CC2)c1C	-0.5	·	18.1	30.1*	0.1
Cc1ccccc1N(C)C(=O)c1noc2c1COc1ccccc1-2	7.2	·	5.6	-16.2	0.7
CCC(=O)NC(c1ccco1)c1cc([N+](=O)[O-])c2cccnc2c1O (stereo not drawn)	2.0	·	-21.8	·	-0.3
N#Cc1nc(NC2CCCC2)c2ncn(-c3cc(F)cc(F)c3)c2n1	-0.1	·	5.2	·	-2.2
COc1ccc(NC(=O)c2cc(-c3cccnc3)nc3c(C)c(C)ccc23)c(OC)c1	1.0	21.8	4.2	48.2*	0.7
O=C(O)c1ccc(CSc2nc(-c3ccc(Cl)cc3)cc(C(F)(F)F)n2)cc1	36.6*	-16.1	-4.4	11.5	-3.0
CCn1c(COc2ccc(OC)cc2)nc2ccccc21	3.6	16.5	-16.9	8.1	-6.5
COC(=O)C(=Cc1ccccc1[N+](=O)[O-])C(=O)OC	2.9	-57.8*	31.4	-5.7	-3.7
SMILES	D1 agonist	D3 antag	D1 antagonist	DRD3 agonist	D1 PAM
Cc1ccc2ccc(C3C(=O)c4ccccc4C3=O)nc2c1	·	-63.5*	·	-13.9	·
COc1cc(Br)cc(CN2CCN(C/C=C/c3ccccc3)CC2)c1O	1.1	?	7.7	-28.2	-1.1
CC(NC(=O)CN1C(=O)NC2(CCCC2)C1=O)c1ccc2ccccc2c1 (stereo not drawn)	-0.7	-19.3	19.9	-8.0	-11.2
Nc1c(C(=O)N/N=C/c2cccnc2)oc2nc(-c3ccccc3)cc(-c3ccco3)c12	1.1	57.2	-1.9	26.1	-9.6
CCOC(=O)c1nnc2c(-c3ccc(Cl)cc3)c(C)nn2c1N	1.0	·	-6.3	1.8	-1.1
Cc1ccc(Cl)cc1NC(=O)Cn1c(=O)cc(C)c2c(C)nn(C)c21	12.7	·	-9.9	6.6	-5.7
O=C(Nc1c(-c2ccc3c(c2)OCO3)[nH][nH]c1=O)c1ccccc1	·	-91.9*	·	-8.1	·
Cc1cc(-n2c(SCC(=O)NCc3ccccc3)nc3ccsc3c2=O)ccc1Cl	2.9	·	-29.4	2.7	-1.1
O=C(Nc1nc(-c2ccccc2)ns1)c1cccs1	7.2	14.7	-32.3*	-11.4	5.8
CCN(CC)S(=O)(=O)c1ccc2nc(NC(=O)c3cncc(Br)c3)sc2c1	30.6*	·	-4.8	17.4	-3.5
COc1ccc(C(=O)Nc2cc(C(C)=O)c(/C=C/N(C)C)oc2=O)cc1	40.6*	1.2	20.0	-3.5	-2.8
O=C(CCN1CCN(c2ccccc2)CC1)N/N=C/c1ccccc1OC(F)F	0.9	-69.6*	-20.5	-20.6	-10.9
Cc1ccc(NC(=O)c2nc(-c3ccncc3)no2)c(Cl)c1	11.8	·	-47.4*	-15.9	-4.3
O=C(NCCN1CCN(c2ccccc2F)CC1)C1c2ccccc2C(=O)N2CCc3ccccc3C12 (stereo not drawn)	0.3	-56.6*	-44.1*	-1.7	-4.5
CCOc1ccc(C(=O)c2oc3ccccc3c2NC(=O)Cc2coc3cc(C)cc(C)c23)cc1	2.7	·	-15.5	-8.2	-0.5
CC1CCN(C(=O)C(=O)Nc2sc3c(c2C(=O)O)CC(C)(C)OC3)CC1	3.0	-10.1	-58.2*	-0.8	7.5
CC1CCN(C(=O)C(=O)Nc2sc3c(c2C(N)=O)CC(C)(C)OC3)CC1	0.6	2.8	-11.7	8.4	-1.9
O=C(CN1CCN(C(=O)C2COc3ccccc3O2)CC1)Nc1ccccc1 (stereo not drawn)	2.6	2.7	-33.1*	4.6	-8.2
O=C(O)c1ccc(CSc2nc(-c3ccccc3)cc(C(F)(F)F)n2)cc1	0.6	-5.8	-3.8	5.9	-0.7
O=C(c1ccc(Cl)cc1)N1CCN(c2ccnc3cc(Cl)ccc23)CC1	1.5	-13.7	-55.4*	-2.0	-15.2
O=C(Cc1ccc([N+](=O)[O-])cc1)Nc1ccc2c(c1)OCO2	2.0	-27.8	0.4	-8.5	-12.8
